Screening data: PubChem, National Center for Advancing Translational Sciences (NCATS)
Rows were chosen to be rich in hits. Some 21% of all compounds tested hit in one or more screens of this group.
Pf growth 48h – Primary qHTS for delayed death inhibitors of the malarial parasite plastid, 48 hour incubation. AID 504832, 2011. Potency, µM (top dose mostly 28.7 µM), for inactives: at the highest dose activity change, negative = inhibition, actives largely listed as inhibitors. P. falciparum luciferase growth in erythrocytes, 48 h. 310,000 tested, 5.9% active; also: potency is read from the fitted curve at half-maximal effect; % is scaled to controls: 0 for no effect and ±100 for the full control effect
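First compound was added to culture medium, then infected red cells at 0.1% parasitemia and 2% hematocrit (final). After incubation at 37 C under 5% CO2, luciferase detection reagent was dispensed and light output recorded.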
NS1 inh – qHTS Assay for Inhibitors of Influenza NS1 Protein Function. AID 2326, 2010. 270,000 tested, 0.4% active. Potency, µM (titrated, usually from 46.1 µM), for the others: at the top dose activity, positive = more growth; calls by dose curve; also: potency is read from the fitted curve at half-maximal effect; actives are rising curves; nearly all actives have a fitted effect of over 50% in size
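S. cerevisiae expressing influenza A NS1, grown in glucose, washed, then diluted 1:100 into pH 6.0 -URA galactose medium with 23 nl compound. Growth recovery read as OD600; NS1-free strain serves as control.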
Pf growth 96h – Primary qHTS for delayed death inhibitors of the malarial parasite plastid, 96 hour incubation. P. falciparum luciferase reporter growth, 96 h. 320,000 tested, 6.9% active. Potency, µM (doses to about 28.7 µM), for the others: top-dose activity change, negative = inhibition, actives largely listed as inhibitors; also: potency is read from the fitted curve at half-maximal effect; % is scaled to controls: 0 for no effect and ±100 for the full control effect
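Parasite growth measured via integrated firefly luciferase reporter in P. falciparum. Infected erythrocytes at 2% hematocrit, 0.05% parasitemia final were treated 96 hours at 37 C under 5% CO2, and luminescence was read.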
CHX counter – Cycloheximide Counterscreen for Small Molecule Inhibitors of Shiga Toxin; cell reporter, cycloheximide protein synthesis inhibition counterscreen; max response, %; 300,000 tested, 12% active; AID 2314, 2010; in the data active = max response mostly above about 13%, no sharp cut-off; inactive = mostly below about 14%; also: read at 38.3 µM for the half of the compounds with a filed dose; 0% is about no effect
Shiga toxin inh – A qHTS for Small Molecule Inhibitors of Shiga Toxin | Vero cells, Shiga toxin protein synthesis inhibition reporter | inhibition, % at 38.7 µM | 290,000 tested, 9.2% active | AID 2315, 2010; in the data active = inhibition mostly above about 28%, no sharp cut-off; inactive = mostly below about 43%; also: 0% is about no effect
Sm TGR block – qHTS Assay for the Inhibitors of Schistosoma Mansoni Peroxiredoxins; Potency, µM (titrated, usually from 114 µM), without a hit: at the top dose activity change, negative = inhibition, hits mostly inhibitors; Schistosoma mansoni thioredoxin glutathione reductase (TGR), Q962Y6; purified TGR, DTNB reduction, TNB absorbance 405 nm; 360,000 tested, 3% active; also: potency is read from the fitted curve at half-maximal effect; % is scaled to controls: 0 for no effect and ±100 for the full control effect; nearly all actives have a fitted effect of over 60% in size
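Kinetic colorimetric format: TGR-catalysed, NADPH-driven DTNB reduction monitored via TNB absorbance. Enzyme dispensed at 20 nM; compound exposure 15 min at room temperature before reaction start.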
The depositor's hits bear a star; i = inactive; ? = inconclusive; / = not tested or not shown; ! = repeats disagree; [ ] = remark or other dose. Unless noted, calls follow the shape of the dose curve; as a rule, active = well fitted curve in the direction sought with a large enough effect; inconclusive = small, poorly fitted or top-dose-only effect, or another doubt; inactive = no such curve, though single readings can be large; an effect the other way counts as inactive or inconclusive.

SMILES	Pf growth 48h	NS1 inh	Pf growth 96h	CHX counter	Shiga toxin inh	Sm TGR block
CCN1CCN(C(=O)C(C)Sc2nnc3nc(C)cc(C)n23)CC1 (stereo unspecified)	59.5%	/	19.9%	/	/	-6.2%
COc1ccc(CCNC(=O)Cc2cc(OC)c(OC)cc2Br)cc1OC	?	/	-61.3%[5.75 µM]	15.8*	20.2	-7.1%
Cc1[nH]c2ccccc2c1/C=N/NC(=O)c1cccs1	22.0%	-1.1%	78.7%[1.15 µM]	51.0*	100.4	-29.4%
NC(=O)C1CCCN(C(=O)c2ccc(-c3cccc(Cl)c3Cl)o2)C1 (stereo unspecified)	159.5%	/	169.9%	/	/	-8.3%
Cn1c(CN2CCN(c3cccc(Cl)c3)CC2)nc2ccccc21	13.1µM*	-38.9%	?	-2.8	4.9	-9.3%
O=C(Nc1ccc(Cl)c(Cl)c1)OCc1cncs1	/	2.9%	78.5%	38.9*	42.2*	-12.5%
Cc1ccc(-c2cc(C(F)(F)F)n3ncc(C(=O)N4CCCc5ccccc54)c3n2)cc1	?	7.6%	-12.8%	13.8	-1.9	-1.8%
Cc1cc(Br)cn2cc(C(=O)O)nc12	?	/	31.2%	-5.8	-17.8	-5.1%
Cc1cccc(Oc2ccc(S(=O)(=O)N3CCCCC3)cc2NC(=O)C2=COCCO2)c1	13.1µM*	/	?	/	/	-8.8%
COC(=O)CCCCC1SCC(NC(=O)c2ccccc2)C1=O (stereo unspecified)	-1.5%	-7.1%	6.8%	10.3	-7.0	/
CCOc1ccccc1NC(=O)C1CCCN(S(=O)(=O)c2cccs2)C1 (stereo unspecified)	/	/	/	/	/	1.6%
Cc1c(-c2nc(-c3ccncc3)no2)cccc1[N+](=O)[O-]	30.0%	1.0%	25.0%	0.9	24.7	0.0%
COc1ccc(OC)c(S(=O)(=O)N(C)CC(=O)Nc2ccc3c(c2)OCO3)c1	-2.1%	0.4%	/	0.9	-6.8	-17.5%
CCCCC1=CC2=CC(=O)C(C)(OC(=O)C3CCCC3)C(=O)C2=CO1 (stereo unspecified)	?	-5.5%	47.7%	-7.9	19.1	39.8µM*
O=C(NCc1ccco1)c1ccc(Cl)c(S(=O)(=O)N2CCc3ccccc32)c1	?	13.3%	?	17.3*	11.5	-0.8%
O=C(c1cc(COc2ccc(F)cc2Cl)on1)N1CCCCCC1	55.2%	-36.0%	0.5%	52.8*	89.1*	11.5%
CCCc1cc(=O)n2[nH]c(-c3ccc(Br)cc3)cc2n1	48.9%	-14.3%	?	37.8*	14.1*	-15.1%
COc1ccc(-c2c3c(=O)n(C)c(=O)n(C)c3cn2-c2cccc(N)c2)cc1	/	/	/	/	/	-16.1%
CC#CC[N+](C)(C)CCCCCCCCCC	0.738µM*	-49.0%	?	-0.4	10.4	5.3%
CCN(CC(=O)NCc1cccs1)C(=O)c1cccc(S(=O)(=O)Nc2ccccc2Cl)c1	?	/	-26.8%	/	/	-3.6%
Cc1ccccc1C(=O)NC(CC(C)C)C(=O)OCc1cc(=O)n2cc(Br)ccc2n1 (stereo unspecified)	138.6%	-41.0%	93.6%	28.0*	36.1*	-0.8%
CCOc1ccc(NC(=O)Cn2nnc3c(cnn3-c3ccc(F)cc3)c2=O)cc1	-9.5%	/	?	-3.0	-2.0	1.5%
CCN(CC)c1ccc(/C=N/NC(=O)c2ccco2)c(O)c1	?	-81.0%	-86.3%	37.5*	75.7*	8.3%
NC(=O)c1cc(Cc2ccccc2)sc1NC(=O)c1ccco1	50.6%	-29.0%	/	47.1*	78.4*	8.9%
Cc1ccc(C(=O)Nc2nc3ccccc3[nH]2)cc1	-97.6%	-17.3%	-39.4%	1.0	-7.4	-1.2%
SMILES	Pf growth 48h	NS1 inh	Pf growth 96h	CHX counter	Shiga toxin inh	Sm TGR block
COc1ccc(S(=O)(=O)N(CC(=O)NCc2ccccn2)c2ccc(Cl)cc2)cc1	10.4µM*	-2.4%	31.9%	7.6	-3.6	0.0%
CCC(=O)Nc1ccc2c(c1)nc1n2CCSC1	20.8%	1.1%	11.8%	13.6	-2.3	-9.6%
Cc1noc(C)c1C(=O)Nc1nc2ccc(F)cc2s1	i	/	i	/	/	-23.2%
Cc1ccccc1OC1CCN(C(=O)C2CCC(=O)N(C3CCCC3)C2)CC1 (stereo unspecified)	-8.2%	-12.8%	13.4%	-0.9	4.4	-0.2%
O=c1c2c3nc4ccccc4nc3n(/N=C/c3ccccn3)c2ncn1-c1ccccc1	?	4.0%	-74.5%	1.3	-12.1	-14.2%
O=C1c2ccccc2C(=O)C1(CO)c1ccc(OC(F)F)cc1	11.7µM*	10.7%	126.4%	53.3*	26.8*	-7.7%
CC(C)CC(=O)Nc1ccc2c(c1)nc(CCN1CCCCC1)n2C	?	1.6%	13.1µM*	-5.1	-12.3	5.5%
O=C(CCCSc1nnc(Nc2ccccc2F)s1)N1CCOCC1	?	/	?	39.4*	59.3*	3.3%
Cc1ccc(N(C(=O)Cn2nnc3ccccc32)C(C(=O)NCc2ccco2)c2ccc(C)o2)cc1 (stereo unspecified)	13.1µM*	-33.3%	?	-3.1	5.1	?
O=C(C1CCC(Cn2c(=O)c3sccc3n(Cc3ccc(F)cc3)c2=O)CC1)N1CCOCC1 (stereo unspecified)	/	/	/	/	/	-2.9%
Cc1ccccc1NS(=O)(=O)c1ccc(C(=O)N2CCN(c3ccccc3O)CC2)cc1	13.1µM*	9.2%	5.22µM*	1.8	-2.2	5.2%
O=C(O)c1ccccc1SC1CC(=O)N(C2CCCCC2)C1=O (stereo unspecified)	-1.2%	1.8%	-0.5%	-3.1	32.5	3.98µM*
CCOC(=O)c1c(S(=O)(=O)N2CCCC(C(=O)Nc3ccc(C)cc3C)C2)c(C)n(CC)c1C (stereo unspecified)	/	/	/	/	/	1.4%
O=c1c(Cl)c(N2CCN(S(=O)(=O)c3ccc(F)cc3)CC2)cnn1-c1cccc(Cl)c1	8.28µM*	2.0%	6.57µM*	4.1	-13.2	14.5%
CC1(C(=O)N2CCC(CC3CC(c4ccc(Cl)cc4)=NO3)(C(=O)NCC3CCCCC3)CC2)CC1 (stereo unspecified)	?	17.7%	1.47µM*	-1.0	-3.7	-0.7%
Cc1ccc(S(=O)(=O)c2nc(-c3ccc(F)cc3)oc2N2CCOCC2)cc1	-21.1%	4.7%	100.2%	-1.4	-17.6	?
Fc1cccc(-c2cc3nc(-c4ccccc4)cc(N4CCC5(CC4)OCCO5)n3n2)c1	8.28µM*	7.6%	-16.7%	-4.2	-0.7	9.7%
COC(=O)c1c(NC(=O)c2cc3nc(-c4ccc(Br)cc4)cc(C(F)(F)F)n3n2)sc2c1CCCC2	/	/	/	/	/	0.9%
COc1ccc(CCNC(=O)/C=C/c2ccc3ccccc3n2)cc1OC	?	-14.5%	8.28µM*	13.6*	45.0	1.3%
